The target in test [1] is Tyrosine-protein kinase SYK (Homo sapiens) (UniProt P43405). The settings on record: at 10 µM.
The target in test [2] is T1, Mitogen-activated protein kinase kinase kinase 7 (Homo sapiens) (UniProt O43318).
T1 sequence (whole entry): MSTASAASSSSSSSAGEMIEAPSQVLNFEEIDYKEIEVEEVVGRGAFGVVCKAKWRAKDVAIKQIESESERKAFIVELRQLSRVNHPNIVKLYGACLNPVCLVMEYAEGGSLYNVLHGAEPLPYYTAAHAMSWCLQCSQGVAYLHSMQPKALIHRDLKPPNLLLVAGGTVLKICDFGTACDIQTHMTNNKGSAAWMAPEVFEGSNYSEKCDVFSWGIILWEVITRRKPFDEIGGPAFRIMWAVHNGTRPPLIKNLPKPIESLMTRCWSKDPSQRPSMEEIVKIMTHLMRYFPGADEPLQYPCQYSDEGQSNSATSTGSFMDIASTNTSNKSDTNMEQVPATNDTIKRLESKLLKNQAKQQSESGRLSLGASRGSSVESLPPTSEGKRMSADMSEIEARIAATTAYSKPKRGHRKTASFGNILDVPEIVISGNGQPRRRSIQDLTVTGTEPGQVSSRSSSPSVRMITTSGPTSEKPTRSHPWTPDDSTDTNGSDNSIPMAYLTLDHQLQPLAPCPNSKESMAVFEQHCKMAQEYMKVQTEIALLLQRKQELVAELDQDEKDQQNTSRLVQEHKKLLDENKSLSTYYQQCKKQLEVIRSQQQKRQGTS
As to conditions: at 1 µM.

In test [3] the target is T1, Mitogen-activated protein kinase kinase kinase 7 (Homo sapiens). The settings on record: at 10 µM.
Test [4] concerns the target T2, Serine/threonine-protein kinase TAO1 (Homo sapiens) (UniProt Q7L7X3).
T2 sequence (whole entry): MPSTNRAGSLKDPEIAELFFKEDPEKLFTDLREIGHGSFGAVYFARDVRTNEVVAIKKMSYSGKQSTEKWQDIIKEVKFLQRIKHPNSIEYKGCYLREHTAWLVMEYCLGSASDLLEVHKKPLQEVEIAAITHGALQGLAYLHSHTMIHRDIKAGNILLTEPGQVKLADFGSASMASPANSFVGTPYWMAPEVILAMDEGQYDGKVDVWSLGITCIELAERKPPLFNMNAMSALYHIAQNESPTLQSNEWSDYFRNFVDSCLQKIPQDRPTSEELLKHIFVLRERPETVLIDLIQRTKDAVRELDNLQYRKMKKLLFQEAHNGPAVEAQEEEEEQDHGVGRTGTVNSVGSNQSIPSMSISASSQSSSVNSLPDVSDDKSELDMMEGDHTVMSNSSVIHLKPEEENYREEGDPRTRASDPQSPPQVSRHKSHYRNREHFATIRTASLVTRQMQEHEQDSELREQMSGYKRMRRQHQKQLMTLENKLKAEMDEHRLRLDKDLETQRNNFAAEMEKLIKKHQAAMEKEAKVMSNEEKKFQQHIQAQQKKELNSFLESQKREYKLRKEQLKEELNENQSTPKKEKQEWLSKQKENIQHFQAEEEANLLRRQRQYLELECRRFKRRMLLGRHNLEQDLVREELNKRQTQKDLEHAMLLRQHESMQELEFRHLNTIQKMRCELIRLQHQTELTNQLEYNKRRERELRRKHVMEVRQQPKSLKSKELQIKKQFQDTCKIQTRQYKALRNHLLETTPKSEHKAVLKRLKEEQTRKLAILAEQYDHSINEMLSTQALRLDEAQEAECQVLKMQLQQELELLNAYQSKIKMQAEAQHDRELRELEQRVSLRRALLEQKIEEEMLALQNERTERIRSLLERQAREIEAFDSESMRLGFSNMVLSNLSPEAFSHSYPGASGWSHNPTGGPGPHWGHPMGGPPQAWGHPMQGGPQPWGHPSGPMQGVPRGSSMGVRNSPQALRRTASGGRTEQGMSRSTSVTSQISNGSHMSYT
The settings on record: at 1 µM.

For test [5], the target named is T2, Serine/threonine-protein kinase TAO1 (Homo sapiens). As to conditions: at 10 µM.
The target of test [6] is T3, Serine/threonine-protein kinase TAO2 (Homo sapiens) (UniProt Q9UL54).
T3 sequence (whole entry): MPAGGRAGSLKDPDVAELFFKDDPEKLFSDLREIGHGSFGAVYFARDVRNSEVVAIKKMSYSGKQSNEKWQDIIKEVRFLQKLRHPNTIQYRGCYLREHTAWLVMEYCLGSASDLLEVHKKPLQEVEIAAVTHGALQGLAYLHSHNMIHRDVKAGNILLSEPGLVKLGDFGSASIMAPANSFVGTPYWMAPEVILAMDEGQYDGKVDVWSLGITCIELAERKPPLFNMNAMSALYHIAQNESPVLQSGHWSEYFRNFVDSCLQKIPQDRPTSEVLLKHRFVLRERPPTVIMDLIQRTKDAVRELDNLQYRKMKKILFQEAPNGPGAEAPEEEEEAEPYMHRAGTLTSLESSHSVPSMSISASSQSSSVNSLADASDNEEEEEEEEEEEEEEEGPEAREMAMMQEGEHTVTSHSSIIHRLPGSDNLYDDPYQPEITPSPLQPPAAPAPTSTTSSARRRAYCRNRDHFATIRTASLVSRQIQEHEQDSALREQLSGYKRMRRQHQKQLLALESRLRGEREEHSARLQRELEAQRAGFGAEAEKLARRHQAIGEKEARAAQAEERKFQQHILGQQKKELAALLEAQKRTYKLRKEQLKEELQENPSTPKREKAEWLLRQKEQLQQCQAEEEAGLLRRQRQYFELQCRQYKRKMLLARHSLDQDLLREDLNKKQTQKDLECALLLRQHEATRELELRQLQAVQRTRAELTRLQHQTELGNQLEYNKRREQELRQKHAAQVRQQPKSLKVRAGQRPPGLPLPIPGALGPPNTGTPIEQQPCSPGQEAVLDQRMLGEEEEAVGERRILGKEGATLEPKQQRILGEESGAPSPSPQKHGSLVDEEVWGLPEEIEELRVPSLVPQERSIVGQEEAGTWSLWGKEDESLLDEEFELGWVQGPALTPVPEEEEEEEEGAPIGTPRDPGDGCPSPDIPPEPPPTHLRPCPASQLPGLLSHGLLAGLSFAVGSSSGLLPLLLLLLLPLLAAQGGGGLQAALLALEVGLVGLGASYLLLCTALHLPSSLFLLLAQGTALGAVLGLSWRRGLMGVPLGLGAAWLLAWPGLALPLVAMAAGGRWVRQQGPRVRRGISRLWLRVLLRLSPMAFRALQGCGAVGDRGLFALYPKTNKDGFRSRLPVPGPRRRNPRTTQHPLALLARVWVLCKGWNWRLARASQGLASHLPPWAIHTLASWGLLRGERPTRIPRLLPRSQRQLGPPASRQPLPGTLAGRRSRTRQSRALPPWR
As to conditions: at 1 µM.

Test [7] concerns the target T3, Serine/threonine-protein kinase TAO2 (Homo sapiens). As to conditions: at 10 µM.
Test [8] has as its target T4, Serine/threonine-protein kinase TAO3 (Homo sapiens) (UniProt Q9H2K8).
T4 sequence (whole entry): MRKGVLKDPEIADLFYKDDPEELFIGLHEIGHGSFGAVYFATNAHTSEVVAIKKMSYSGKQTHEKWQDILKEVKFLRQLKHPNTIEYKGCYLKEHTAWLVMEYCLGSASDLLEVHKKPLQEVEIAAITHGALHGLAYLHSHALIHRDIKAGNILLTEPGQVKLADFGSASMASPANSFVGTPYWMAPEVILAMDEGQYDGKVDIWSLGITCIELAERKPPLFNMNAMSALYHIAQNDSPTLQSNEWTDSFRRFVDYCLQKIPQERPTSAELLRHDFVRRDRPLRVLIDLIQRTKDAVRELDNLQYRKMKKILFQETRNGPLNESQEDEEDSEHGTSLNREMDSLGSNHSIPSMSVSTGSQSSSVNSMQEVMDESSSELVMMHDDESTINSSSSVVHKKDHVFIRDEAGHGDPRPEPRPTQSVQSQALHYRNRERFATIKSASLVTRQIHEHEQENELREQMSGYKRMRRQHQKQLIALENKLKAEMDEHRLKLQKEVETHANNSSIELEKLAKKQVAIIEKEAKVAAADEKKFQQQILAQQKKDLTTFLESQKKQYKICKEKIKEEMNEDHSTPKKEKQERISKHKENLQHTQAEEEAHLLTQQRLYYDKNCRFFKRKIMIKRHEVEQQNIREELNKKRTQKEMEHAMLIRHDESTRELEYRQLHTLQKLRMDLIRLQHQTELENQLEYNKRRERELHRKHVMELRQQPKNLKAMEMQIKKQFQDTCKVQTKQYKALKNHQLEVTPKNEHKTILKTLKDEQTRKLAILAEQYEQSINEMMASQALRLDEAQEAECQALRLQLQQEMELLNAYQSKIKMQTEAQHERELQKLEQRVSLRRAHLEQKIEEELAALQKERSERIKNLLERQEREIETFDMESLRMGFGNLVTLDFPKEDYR
As to conditions: at 1 µM.

Test [9] addresses T4, Serine/threonine-protein kinase TAO3 (Homo sapiens). As to conditions: at 10 µM.
Test [10] has as its target T5, Serine/threonine-protein kinase TBK1 (Homo sapiens) (UniProt Q9UHD2).
T5 sequence (whole entry): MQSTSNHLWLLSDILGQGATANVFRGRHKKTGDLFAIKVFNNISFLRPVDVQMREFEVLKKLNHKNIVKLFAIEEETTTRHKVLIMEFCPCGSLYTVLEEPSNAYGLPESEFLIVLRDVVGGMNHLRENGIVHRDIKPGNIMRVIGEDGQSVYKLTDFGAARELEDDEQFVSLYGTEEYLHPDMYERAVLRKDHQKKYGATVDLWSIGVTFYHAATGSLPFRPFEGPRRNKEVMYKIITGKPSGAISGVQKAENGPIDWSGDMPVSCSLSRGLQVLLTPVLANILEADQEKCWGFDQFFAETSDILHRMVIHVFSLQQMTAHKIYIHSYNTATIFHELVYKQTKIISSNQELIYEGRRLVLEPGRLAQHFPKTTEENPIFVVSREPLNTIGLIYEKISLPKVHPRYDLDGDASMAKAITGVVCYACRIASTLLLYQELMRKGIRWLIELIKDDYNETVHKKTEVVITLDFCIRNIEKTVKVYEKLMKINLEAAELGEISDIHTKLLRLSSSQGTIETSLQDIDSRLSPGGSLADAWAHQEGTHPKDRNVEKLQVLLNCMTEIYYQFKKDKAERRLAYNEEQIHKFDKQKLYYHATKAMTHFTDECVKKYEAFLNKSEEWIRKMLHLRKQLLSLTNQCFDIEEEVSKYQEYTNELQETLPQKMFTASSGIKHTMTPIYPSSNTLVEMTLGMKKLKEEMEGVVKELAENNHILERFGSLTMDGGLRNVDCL
The settings on record: at 1 µM.

Test [11] addresses T5, Serine/threonine-protein kinase TBK1 (Homo sapiens). As to conditions: at 10 µM.
Test [12] deals with T6, TGF-beta receptor type-1 (Homo sapiens) (UniProt P36897).
T6 sequence (whole entry): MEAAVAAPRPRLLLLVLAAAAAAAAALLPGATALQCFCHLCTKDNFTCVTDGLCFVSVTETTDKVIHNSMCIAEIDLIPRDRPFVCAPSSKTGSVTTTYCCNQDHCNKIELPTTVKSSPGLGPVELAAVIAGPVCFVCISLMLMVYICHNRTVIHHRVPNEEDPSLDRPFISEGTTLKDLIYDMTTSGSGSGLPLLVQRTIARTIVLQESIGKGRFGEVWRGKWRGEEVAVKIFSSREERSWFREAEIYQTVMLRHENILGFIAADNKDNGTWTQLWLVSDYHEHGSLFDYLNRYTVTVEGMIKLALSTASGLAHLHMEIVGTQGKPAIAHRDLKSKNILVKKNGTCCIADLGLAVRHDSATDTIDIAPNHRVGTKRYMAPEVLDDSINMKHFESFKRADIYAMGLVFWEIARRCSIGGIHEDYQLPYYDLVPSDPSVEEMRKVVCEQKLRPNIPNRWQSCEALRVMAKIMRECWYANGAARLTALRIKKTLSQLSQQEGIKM
As to conditions: at 1 µM.

The target of test [13] is T6, TGF-beta receptor type-1 (Homo sapiens). The settings on record: at 10 µM.
In test [14] the target is Insulin-like growth factor 1 receptor (Homo sapiens) (UniProt P08069). The settings on record: at 1 µM.
Test [15] has as its target T7, Inhibitor of nuclear factor kappa-B kinase subunit beta (Homo sapiens) (UniProt O14920).
T7 sequence (whole entry): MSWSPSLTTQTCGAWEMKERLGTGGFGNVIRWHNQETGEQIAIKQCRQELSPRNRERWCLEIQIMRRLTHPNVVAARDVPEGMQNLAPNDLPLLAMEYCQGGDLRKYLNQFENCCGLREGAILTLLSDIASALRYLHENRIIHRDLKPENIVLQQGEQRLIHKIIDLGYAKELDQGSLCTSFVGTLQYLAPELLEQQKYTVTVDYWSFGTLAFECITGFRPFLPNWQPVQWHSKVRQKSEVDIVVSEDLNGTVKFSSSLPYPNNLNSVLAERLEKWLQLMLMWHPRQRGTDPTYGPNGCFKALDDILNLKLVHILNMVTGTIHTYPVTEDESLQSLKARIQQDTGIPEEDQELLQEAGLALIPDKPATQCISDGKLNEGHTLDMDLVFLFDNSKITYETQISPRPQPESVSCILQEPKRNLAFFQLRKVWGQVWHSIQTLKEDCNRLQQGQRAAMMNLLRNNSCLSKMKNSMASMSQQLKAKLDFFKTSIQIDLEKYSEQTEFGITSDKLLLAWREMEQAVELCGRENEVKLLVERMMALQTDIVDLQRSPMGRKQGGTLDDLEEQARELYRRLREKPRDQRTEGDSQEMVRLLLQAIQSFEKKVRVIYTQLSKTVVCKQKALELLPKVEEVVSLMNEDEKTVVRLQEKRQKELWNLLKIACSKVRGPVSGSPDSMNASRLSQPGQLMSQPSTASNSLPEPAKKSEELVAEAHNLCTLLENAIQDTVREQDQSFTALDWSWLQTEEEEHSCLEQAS
As to conditions: at 1 µM.

Test [16] has as its target T7, Inhibitor of nuclear factor kappa-B kinase subunit beta (Homo sapiens). As to conditions: at 10 µM.
In test [17] the target is Insulin receptor (Homo sapiens) (UniProt P06213). As to conditions: at 1 µM.

SMILES strings stand for the structures.

Insulin receptor (Homo sapiens), sequence (P06213 28-758 limits assumed): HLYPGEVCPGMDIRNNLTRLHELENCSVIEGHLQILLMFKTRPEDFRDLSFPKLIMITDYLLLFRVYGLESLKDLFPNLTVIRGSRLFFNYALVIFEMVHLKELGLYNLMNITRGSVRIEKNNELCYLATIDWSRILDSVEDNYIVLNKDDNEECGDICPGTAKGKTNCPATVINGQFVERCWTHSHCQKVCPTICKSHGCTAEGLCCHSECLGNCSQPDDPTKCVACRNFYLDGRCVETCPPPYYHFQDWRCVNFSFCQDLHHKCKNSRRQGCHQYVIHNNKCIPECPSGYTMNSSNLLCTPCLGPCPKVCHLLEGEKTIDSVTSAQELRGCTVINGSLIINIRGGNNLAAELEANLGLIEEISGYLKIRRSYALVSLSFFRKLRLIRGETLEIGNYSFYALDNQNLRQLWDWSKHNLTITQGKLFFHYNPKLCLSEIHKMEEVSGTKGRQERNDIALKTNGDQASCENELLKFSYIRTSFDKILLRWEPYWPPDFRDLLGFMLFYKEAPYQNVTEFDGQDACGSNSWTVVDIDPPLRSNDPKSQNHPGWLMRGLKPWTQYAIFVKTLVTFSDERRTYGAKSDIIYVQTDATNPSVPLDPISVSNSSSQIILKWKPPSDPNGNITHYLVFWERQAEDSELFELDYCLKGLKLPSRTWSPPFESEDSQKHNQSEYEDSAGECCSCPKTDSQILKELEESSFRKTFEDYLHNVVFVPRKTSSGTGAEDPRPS
Insulin receptor (Homo sapiens), sequence (P06213 763-1382 limits assumed): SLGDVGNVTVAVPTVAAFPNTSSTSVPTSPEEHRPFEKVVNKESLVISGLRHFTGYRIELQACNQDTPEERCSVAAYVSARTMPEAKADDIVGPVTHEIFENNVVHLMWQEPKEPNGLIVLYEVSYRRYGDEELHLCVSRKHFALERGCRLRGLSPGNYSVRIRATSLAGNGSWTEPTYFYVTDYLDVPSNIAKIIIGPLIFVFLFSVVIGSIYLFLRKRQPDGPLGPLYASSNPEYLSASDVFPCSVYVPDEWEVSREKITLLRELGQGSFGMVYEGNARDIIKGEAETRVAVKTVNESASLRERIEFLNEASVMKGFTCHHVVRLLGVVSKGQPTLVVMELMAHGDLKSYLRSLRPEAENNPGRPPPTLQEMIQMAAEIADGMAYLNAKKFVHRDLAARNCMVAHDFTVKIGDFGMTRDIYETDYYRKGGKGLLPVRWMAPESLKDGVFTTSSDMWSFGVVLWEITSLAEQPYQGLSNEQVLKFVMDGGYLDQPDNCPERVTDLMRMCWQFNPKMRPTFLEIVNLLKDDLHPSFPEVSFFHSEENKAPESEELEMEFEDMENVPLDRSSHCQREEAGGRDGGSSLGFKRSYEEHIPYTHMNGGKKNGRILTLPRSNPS
Insulin-like growth factor 1 receptor (Homo sapiens), sequence (P08069 31-736 limits assumed): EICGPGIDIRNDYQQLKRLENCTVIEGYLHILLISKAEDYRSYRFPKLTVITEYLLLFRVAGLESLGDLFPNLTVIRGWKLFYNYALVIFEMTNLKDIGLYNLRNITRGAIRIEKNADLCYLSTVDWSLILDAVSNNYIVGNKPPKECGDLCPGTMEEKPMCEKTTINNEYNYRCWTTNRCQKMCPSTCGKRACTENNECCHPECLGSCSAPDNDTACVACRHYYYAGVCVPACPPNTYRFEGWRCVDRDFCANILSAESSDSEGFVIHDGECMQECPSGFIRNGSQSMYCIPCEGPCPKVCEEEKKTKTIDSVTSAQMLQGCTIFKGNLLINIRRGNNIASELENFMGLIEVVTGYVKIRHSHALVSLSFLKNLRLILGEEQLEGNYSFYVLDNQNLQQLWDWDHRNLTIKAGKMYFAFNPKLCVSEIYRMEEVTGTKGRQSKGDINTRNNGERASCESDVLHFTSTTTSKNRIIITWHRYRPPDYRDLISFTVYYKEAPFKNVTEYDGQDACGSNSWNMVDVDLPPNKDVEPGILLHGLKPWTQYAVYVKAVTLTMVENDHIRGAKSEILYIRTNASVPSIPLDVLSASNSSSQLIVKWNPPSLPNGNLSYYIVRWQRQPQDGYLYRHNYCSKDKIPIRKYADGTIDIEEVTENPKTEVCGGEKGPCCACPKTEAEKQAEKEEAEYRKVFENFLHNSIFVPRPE
Insulin-like growth factor 1 receptor (Homo sapiens), sequence (P08069 741-1367 limits assumed): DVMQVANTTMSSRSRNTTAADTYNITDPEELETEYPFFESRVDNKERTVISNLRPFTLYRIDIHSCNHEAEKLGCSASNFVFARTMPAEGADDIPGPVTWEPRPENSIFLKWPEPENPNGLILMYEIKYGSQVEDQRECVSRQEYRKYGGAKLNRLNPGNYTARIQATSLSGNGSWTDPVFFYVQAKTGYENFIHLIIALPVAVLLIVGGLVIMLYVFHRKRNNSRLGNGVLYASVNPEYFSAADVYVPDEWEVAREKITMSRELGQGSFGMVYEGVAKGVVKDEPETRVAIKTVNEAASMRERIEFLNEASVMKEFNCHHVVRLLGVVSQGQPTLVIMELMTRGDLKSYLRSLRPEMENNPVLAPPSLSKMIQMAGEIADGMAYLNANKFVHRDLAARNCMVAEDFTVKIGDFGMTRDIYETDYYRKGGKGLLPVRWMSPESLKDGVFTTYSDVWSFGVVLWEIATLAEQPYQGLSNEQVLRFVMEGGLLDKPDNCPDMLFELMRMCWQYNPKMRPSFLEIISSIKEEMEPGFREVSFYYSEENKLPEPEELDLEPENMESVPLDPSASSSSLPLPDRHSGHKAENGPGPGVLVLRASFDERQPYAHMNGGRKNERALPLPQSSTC

For the compound `CN(C)S(=O)(=O)c1ccc2c(c1)/C(=C/c1cc3c([nH]1)CCCC3)C(=O)N2`, the residual activity is 96% in test [1]; 100% in test [2]; 92% in [3]; 37% in test [4]; 56% in test [5]; 93% in test [6]. Besides, the residual activity in test [7] was found to be 87%; in [8], 89%; in test [9], 73%; in test [10] it was 74%; in test [11] it was 60%; in test [12], 88%. The residual activity in test [13] amounted to 91%; in test [14], 93%; in test [15], 100%; in test [16], 63%; in [17], 93%.
